The text below walks through data of PubChem BioAssay (NCATS).

Assay [1] has as its target Glutathione peroxidase 1 (Homo sapiens) (UniProt P07203). Put plainly: Primary qHTS Assay for Inhibitors of Recombinant Selenoprotein Glutathione Peroxidase 1 (GPX1) (AID 1845191). Also: % is scaled to controls: 0 for no effect and ±100 for the full control effect; nearly all actives have a fitted effect of over 65% in size. Put shortly: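 GPX1 10 nM, GR 100 nM, GSH 1 mM, NADPH 0.5 mM, CHP 0.5 mM (final). 30-min cpd preincubation, RT. Ex340/Em450 read t=0, t=15 min.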
(Quantitative high-throughput screening tests each substance at several concentrations.)

The target of assay [2] is Phospholipid hydroperoxide glutathione peroxidase GPX4 (Homo sapiens) (UniProt P36969). Put plainly: Primary qHTS Assay for Inhibitors of Recombinant Selenoprotein Glutathione Peroxidase 4 (GPX4) (AID 1845192). Also: % is scaled to controls: 0 for no effect and ±100 for the full control effect; nearly all actives have a fitted effect of over 65% in size. Put shortly:
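qHTS, GR-coupled: GPX4 200 nM + cpd 30 min RT → GSH 1 mM, NADPH 0.5 mM, GR 100 nM → CHP 0.5 mM start; fluor 340/450 at t0 and t15 min; no-enzyme wells as control.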

In assay [3] the target is Rap guanine nucleotide exchange factor 3 (Homo sapiens) (UniProt O95398). Put plainly: Confirmatory qHTS for agonist of cAMP-regulated guanine nucleotide exchange factor 3 (EPAC1) (AID 1645881).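 Also: EPAC1 catalysed release of BODIPY-GDP from Rap1B seen as fluorescence loss; nearly all actives have a fitted effect of over 75% in size.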
Sequence of Rap guanine nucleotide exchange factor 3 (Homo sapiens) (O95398 whole entry, looked up): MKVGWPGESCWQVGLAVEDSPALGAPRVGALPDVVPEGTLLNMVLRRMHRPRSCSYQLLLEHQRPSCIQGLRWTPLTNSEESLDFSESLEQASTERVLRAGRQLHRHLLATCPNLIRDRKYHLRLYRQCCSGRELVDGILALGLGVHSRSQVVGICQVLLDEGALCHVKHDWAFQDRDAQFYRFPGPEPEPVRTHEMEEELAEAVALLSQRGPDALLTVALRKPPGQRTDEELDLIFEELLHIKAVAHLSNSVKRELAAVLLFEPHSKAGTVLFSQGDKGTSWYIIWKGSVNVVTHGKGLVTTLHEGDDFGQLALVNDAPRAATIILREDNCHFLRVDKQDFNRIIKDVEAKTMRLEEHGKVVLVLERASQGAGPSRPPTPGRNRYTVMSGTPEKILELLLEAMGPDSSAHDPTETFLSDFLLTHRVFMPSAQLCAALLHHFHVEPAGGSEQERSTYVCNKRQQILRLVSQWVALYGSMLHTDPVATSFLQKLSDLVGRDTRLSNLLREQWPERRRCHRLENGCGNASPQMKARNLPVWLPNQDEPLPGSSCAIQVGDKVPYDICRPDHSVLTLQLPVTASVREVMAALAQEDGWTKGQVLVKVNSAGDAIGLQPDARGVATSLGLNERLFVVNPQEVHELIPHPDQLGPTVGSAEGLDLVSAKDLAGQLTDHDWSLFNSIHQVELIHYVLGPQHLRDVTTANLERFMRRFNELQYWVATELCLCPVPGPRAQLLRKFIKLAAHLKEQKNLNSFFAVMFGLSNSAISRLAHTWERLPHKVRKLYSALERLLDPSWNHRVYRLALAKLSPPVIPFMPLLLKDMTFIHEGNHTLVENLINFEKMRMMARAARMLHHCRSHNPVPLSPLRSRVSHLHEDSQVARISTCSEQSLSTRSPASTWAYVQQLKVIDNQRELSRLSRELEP
Assay [4] concerns the target Rap guanine nucleotide exchange factor 4 (Homo sapiens) (UniProt Q8WZA2). Put plainly: Confirmatory qHTS for agonist of cAMP-regulated guanine nucleotide exchange factor 4 (EPAC2) (AID 1645884).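 Also: nucleotide exchange releases bodipy-GDP from Rap1 and this lowers its fluorescence; % is scaled to controls: 0 for no effect and ±100 for the full control effect; nearly all actives have a fitted effect of over 65% in size.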
For assay [5] the target is unchanged. Put plainly: Confirmatory qHTS for antagonist of cAMP-regulated guanine nucleotide exchange factor 4 (EPAC2) (AID 1645885). Also: nearly all actives have a fitted effect of over 25% in size. Also: potency is read from the fitted curve at half-maximal effect.
The target of assay [6] is Rap guanine nucleotide exchange factor 3 (Homo sapiens) (UniProt O95398). Put plainly: Counterscreen qHTS for antagonist of cAMP-regulated guanine nucleotide exchange factor 3 (EPAC1) (AID 1645888).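 Also: fluorescence loss as bound BODIPY-GDP is released from Rap1B; % of control where 0% means no effect.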 The gist of the method:
(§1)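 Measured: fluorescence of BODIPY-GDP bound to Rap1B, which falls as exchange proceeds. Conditions include 50 uM competing GDP, 5 and 30 min reads, and a later cAMP challenge for antagonist detection.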

For assay [7] the target is unchanged. As to the kind of experiment: Counterscreen qHTS for agonist of cAMP-regulated guanine nucleotide exchange factor 3 (EPAC1) (AID 1645889). Also: nearly all actives have a fitted effect of over 40% in size. Also: potency is read from the fitted curve at half-maximal effect. As to activation: % of control where 0% means no effect. The gist of the method:
as §1

For assay [8], the target named is Cytochrome P450 3A4 (Homo sapiens) (UniProt P08684). Put plainly: qHTS Assay for Activators of Cytochrome P450 3A4 (AID 885). Also: nearly all actives have a fitted effect of over 65% in size. Put shortly: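 Using 20nM recombinant human CYP3A4 in potassium phosphate (200mM), substrate Luciferin-PPXE at 25uM, luminescent luciferin detection followed a 60-min RT NADPH reaction; data scaled to 57 uM ketoconazole.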
Sequence of Cytochrome P450 3A4 (Homo sapiens) (P08684 whole entry, looked up): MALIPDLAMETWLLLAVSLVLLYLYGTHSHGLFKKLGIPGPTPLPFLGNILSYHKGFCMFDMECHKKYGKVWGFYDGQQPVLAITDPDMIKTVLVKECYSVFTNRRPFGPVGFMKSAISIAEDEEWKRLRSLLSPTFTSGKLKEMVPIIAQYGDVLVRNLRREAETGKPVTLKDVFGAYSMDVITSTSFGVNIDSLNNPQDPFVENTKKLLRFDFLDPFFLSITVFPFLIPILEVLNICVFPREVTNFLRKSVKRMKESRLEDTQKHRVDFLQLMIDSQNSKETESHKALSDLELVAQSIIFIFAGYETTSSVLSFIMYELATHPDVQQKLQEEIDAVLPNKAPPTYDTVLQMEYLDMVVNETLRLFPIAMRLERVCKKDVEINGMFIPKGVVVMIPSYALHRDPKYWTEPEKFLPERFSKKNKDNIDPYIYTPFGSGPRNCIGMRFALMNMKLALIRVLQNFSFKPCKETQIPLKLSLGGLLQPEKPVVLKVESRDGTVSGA
The nature of assay [9]: Confirmation and Secondary Assay for Modulators of Hemoglobin Beta Chain Splicing at IVS2 654 locus (AID 910). Also: % of control where 0% means no effect. Put shortly:
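HeLa cells stably carrying EGFP interrupted by mutant beta-globin IVS2-654 intron (CMV-driven) were treated with compound for 2 days at 37C; corrected splicing was scored as total peak GFP intensity per well (488 nm excitation, 500-520 nm emission).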

Assay [10] in a line: Confirmation and Secondary Assay for Modulators of Hemoglobin Beta Chain Splicing at IVS2 705 locus (AID 930).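 Also: HeLa cells stably expressing the EGFP-705 splicing reporter; GFP fluorescence per well restored by corrected splicing of the IVS2-705 intron in EGFP; % of control where 0% means no effect.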 The gist of the method:
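HeLa cells stably carrying EGFP interrupted by mutant beta-globin intron 2 (IVS2-705) treated 2 days at 37C with compound; 500 nM antisense PNA as control. Correct splicing read as total peak GFP intensity per well by laser-scanning cytometry.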

The target in assay [11] is Ubiquitin carboxyl-terminal hydrolase 1 (Homo sapiens) (UniProt O94782). As to the kind of experiment: Inhibitors of USP1/UAF1: Pilot qHTS (AID 504865).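 Also: rhodamine fluorescence freed from ubiquitin-rhodamine substrate followed over time; top concentration of the series differs between compounds; % is scaled to controls: 0 for no effect and ±100 for the full control effect; nearly all actives have a fitted effect of over 35% in size.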 Put shortly:
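Kinetic fluorescence assay: 1nM USP1/UAF1, 15 min compound preincubation, then 150nM Ub-Rho; 480/540 nm.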

For assay [12], the target named is Cytochrome P450 3A4 (Homo sapiens) (UniProt P08684). Put plainly: qHTS Assay for Inhibitors and Substrates of Cytochrome P450 3A4 (AID 884). Also: potency is read from the fitted curve at half-maximal effect; nearly all actives have a fitted effect of over 50% in size. Put shortly: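 Luminescent readout of luciferin produced by CYP3A4 (20 nM) dealkylation of Luciferin-PPXE, 25 uM (its KM). NADPH-driven reaction ran 60 min at RT after 10 min compound preincubation; data scaled to 57 uM ketoconazole as 100% inhibition.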

Assay [13] is described as follows: AP1 Signaling Pathway (AID 357; active = well fitted curve in either direction with a large enough effect, not every such curve was filed as active;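 also: ME-180 reporter cells stimulated with EGF at its EC50 level; % is scaled to controls: 0 for no effect and ±100 for the full control effect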). The gist of the method: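 In this screen, ME-180 cells in Opti-MEM with 0.5% dialyzed FBS received EC50 EGF and compound titrations for 5 h. AP-1 reporter beta-lactamase was detected via CCF4 ratio, giving AC50 for positive and negative modulators.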
The target of assay [14] is Cytochrome P450 1A2 (Homo sapiens) (UniProt P05177). As to the kind of experiment: p450-cyp1a2 (AID 410; calls by dose curve;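 also: -100% = full effect of reference inhibitor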). The gist of the method: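 Read-out is luminescence from luciferin produced by CYP1A2 demethylation of Luciferin-ME (100uM, at Km). Detection reagent stopped the 60 min NADPH-dependent reaction; signals were normalized to 57 uM furafylline.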
Sequence of Cytochrome P450 1A2 (Homo sapiens) (P05177 whole entry, looked up): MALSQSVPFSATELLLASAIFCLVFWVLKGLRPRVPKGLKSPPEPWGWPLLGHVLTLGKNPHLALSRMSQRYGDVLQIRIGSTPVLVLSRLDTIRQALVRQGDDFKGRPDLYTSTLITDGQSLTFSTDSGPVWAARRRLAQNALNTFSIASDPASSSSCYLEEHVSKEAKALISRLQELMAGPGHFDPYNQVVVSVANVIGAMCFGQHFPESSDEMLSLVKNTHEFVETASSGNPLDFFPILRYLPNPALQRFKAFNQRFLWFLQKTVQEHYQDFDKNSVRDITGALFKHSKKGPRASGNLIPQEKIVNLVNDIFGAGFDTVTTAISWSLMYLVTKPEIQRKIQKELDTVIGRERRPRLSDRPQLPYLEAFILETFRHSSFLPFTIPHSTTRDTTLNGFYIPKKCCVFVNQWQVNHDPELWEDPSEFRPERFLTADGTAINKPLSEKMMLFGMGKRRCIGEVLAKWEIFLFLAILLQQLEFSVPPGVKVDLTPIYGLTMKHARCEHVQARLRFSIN
A short description of assay [15]: NFAT Signaling Pathway (AID 444; active = well fitted curve in either direction with a large enough effect, not every such curve was filed as active;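 also: carbachol stimulus at about its EC50 of 1 µM final; % is scaled to controls: 0 for no effect and ±100 for the full control effect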). Particulars: Jurkat NFAT-bla M1, carbachol, beta-lactamase ratio, 5 h; at 17.2 µM (top of the series) unless noted. The gist of the method: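 Jurkat cells carrying an NFAT-driven β-lactamase reporter and co-transfected muscarinic M1 receptor were treated with compound plus carbachol (1 uM final, an EC50 level) for 5 h at 37 °C. CCF4 loading followed for 1 h at RT; 460/530 nm ratio gave %activity.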

A short description of assay [16]: Stat Signaling Pathway (AID 446; active = well fitted curve in either direction with a large enough effect, not every such curve was filed as active;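 also: ME-180 cervical cancer cells given 40 pM IL-6 alongside compound; SIE-controlled beta-lactamase reporter measured as 460/530 nm FRET emission ratio; % is scaled to controls: 0 for no effect and ±100 for the full control effect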). Put shortly:
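Overnight-plated ME-180 cells bearing a STAT Inducible Element beta-lactamase reporter; 5 h co-exposure to compound and 40 pM IL-6; values normalized to 300 pM IL-6 and 125 nM JAK inhibitor controls.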

In assay [17] the target is Glucocorticoid receptor (Homo sapiens) (UniProt P04150). Put plainly: GR-GFP Redistribution (AID 450;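 active = compounds whose dose series gives a full or clear partial fitted curve of increased nuclear translocation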; also: potency is read from the fitted curve at half-maximal effect). The conditions noted are these: U2OS GR-GFP nuclear translocation, laser cytometry, 2 h.
Sequence of Glucocorticoid receptor (Homo sapiens) (P04150 whole entry, looked up): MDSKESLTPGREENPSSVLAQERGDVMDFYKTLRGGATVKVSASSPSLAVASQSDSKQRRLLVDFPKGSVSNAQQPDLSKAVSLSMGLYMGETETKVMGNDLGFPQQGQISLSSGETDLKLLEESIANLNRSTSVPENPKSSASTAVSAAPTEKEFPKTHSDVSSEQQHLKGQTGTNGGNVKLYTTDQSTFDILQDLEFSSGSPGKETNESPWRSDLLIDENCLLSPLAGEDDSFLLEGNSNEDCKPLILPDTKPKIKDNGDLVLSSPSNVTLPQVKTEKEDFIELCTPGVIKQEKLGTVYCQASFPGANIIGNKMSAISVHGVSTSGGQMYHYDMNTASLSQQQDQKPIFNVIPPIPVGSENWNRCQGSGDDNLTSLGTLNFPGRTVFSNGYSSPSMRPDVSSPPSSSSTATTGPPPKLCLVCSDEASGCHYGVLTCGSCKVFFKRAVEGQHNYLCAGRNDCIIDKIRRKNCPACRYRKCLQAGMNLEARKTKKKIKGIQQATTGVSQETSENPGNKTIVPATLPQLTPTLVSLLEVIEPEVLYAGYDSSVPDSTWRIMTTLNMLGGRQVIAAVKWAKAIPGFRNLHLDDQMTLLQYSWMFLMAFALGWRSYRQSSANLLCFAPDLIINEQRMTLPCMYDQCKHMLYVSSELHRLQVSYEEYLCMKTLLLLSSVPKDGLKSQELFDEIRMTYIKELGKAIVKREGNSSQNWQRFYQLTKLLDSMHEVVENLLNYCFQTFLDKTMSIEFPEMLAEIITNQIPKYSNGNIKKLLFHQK
For assay [18] the target is unchanged. Put plainly: GR-EFC Redistribution (AID 451; calls by dose curve; also: potency is read from the fitted curve at half-maximal effect). The conditions noted are these: CHO-K1 GR-EFC translocation, beta-gal luminescence, 2 h. The gist of the method:
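CHO-K1 cells stably expressing nuclear-localized β-gal enzyme acceptor and GR fused C-terminally to the enzyme donor fragment; ligand-driven nuclear translocation restores β-gal by complementation. Compounds titrated up to 46 uM final, 2 h at 37 °C; luminescence read.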

In assay [19] the target is Mitogen-activated protein kinase 10 (Mus musculus) (UniProt Q61831). As to the kind of experiment: JNK3 AlphaScreen Assay (AID 530; active = well fitted curve in either direction with a large enough effect, not every such curve was filed as active;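 also: kinase came from lysate of stimulated human HepG2 cells; signal reports phosphorylation of biotinylated GST-cJun 1-79 at Ser73 with 10 µM ATP; % is scaled to controls: 0 for no effect and ±100 for the full control effect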). Put shortly:
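Biotinylated GST-cJun(1-79) served as substrate for JNK3 in HepG2 lysates stimulated with IL-1beta and TNF-alpha. ATP was 10 uM final, pH 7.6. Ser73 phosphorylation was quantified by AlphaScreen (680 nm excitation).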
(In general: Alpha assays give light when donor and acceptor beads are brought close together.)

Assay [20] concerns the target 3',5'-cyclic-AMP phosphodiesterase 4B (Homo sapiens) (UniProt Q07343). As to the kind of experiment: qHTS Assay for Inhibitors of PDE-IV (AID 607; active = well fitted activation curve with a large enough effect in the main read-out, with a control signal flat, not every such curve was filed as active; also: % of control where 0% means no effect). The gist of the method: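 Live HEK293 cells with a modified cyclic nucleotide-gated (CNG) channel report intracellular cAMP via membrane-potential dye fluorescence (ex 535/em 590 nm). Endogenous PDE-IV was targeted. Compounds were tested at up to 22.9 uM final; RO 20-1724 100 uM served as control.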

Assay [21] has as its target Cytochrome P450 2C9 (Homo sapiens) (UniProt P11712). As to the kind of experiment: qHTS Assay for Inhibitors and Substrates of Cytochrome P450 2C9 (AID 883). Also: % is scaled to controls: 0 for no effect and ±100 for the full control effect; nearly all actives have a fitted effect of over 60% in size. Put shortly: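 A luminogenic readout tracked human CYP2C9 (10nM) converting deoxyluciferin (100uM, at KM) in 25mM KPO4 during 60 min at 37C with regenerated NADPH. Values normalized to 57uM sulphaphenazole as complete inhibition.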

Molecules are shown by their SMILES. A number with no mark means an inactive call. Inconclusive results are not listed. Active and inactive are the calls of the source. Unless noted, calls follow the shape of the dose curve; as a rule, active = well fitted curve in the direction sought with a large enough effect; inconclusive = small, poorly fitted or top-dose-only effect, or another doubt; inactive = no such curve, though single readings can be large; an effect the other way counts as inactive or inconclusive.

Sequence of Rap guanine nucleotide exchange factor 4 (Homo sapiens) (Q8WZA2 whole entry, looked up): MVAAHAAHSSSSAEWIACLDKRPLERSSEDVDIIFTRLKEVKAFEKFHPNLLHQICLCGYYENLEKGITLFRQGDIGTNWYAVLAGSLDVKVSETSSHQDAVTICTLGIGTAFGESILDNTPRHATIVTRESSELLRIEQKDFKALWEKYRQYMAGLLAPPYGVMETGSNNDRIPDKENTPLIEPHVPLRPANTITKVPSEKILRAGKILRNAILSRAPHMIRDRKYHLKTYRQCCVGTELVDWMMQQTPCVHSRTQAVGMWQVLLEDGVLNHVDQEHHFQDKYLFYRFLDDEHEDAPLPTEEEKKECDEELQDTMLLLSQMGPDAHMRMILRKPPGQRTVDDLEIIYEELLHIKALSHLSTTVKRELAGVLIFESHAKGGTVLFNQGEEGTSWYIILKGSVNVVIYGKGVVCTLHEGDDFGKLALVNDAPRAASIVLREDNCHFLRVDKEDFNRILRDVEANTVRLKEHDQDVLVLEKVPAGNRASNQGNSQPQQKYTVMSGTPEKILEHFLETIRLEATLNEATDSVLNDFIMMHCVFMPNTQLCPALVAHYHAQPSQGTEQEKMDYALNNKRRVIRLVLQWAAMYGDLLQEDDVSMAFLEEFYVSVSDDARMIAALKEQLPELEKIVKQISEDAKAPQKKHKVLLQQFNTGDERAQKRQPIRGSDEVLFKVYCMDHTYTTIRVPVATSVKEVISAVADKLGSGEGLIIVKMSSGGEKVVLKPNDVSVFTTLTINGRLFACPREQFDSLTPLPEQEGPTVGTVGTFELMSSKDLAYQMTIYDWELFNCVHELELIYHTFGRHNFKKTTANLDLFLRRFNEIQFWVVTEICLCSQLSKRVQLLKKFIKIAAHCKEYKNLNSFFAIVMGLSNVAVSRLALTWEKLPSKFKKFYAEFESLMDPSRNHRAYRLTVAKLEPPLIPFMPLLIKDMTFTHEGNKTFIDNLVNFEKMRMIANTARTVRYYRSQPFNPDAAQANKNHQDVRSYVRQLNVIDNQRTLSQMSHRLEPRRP
Sequence of Ubiquitin carboxyl-terminal hydrolase 1 (Homo sapiens) (O94782 whole entry, looked up): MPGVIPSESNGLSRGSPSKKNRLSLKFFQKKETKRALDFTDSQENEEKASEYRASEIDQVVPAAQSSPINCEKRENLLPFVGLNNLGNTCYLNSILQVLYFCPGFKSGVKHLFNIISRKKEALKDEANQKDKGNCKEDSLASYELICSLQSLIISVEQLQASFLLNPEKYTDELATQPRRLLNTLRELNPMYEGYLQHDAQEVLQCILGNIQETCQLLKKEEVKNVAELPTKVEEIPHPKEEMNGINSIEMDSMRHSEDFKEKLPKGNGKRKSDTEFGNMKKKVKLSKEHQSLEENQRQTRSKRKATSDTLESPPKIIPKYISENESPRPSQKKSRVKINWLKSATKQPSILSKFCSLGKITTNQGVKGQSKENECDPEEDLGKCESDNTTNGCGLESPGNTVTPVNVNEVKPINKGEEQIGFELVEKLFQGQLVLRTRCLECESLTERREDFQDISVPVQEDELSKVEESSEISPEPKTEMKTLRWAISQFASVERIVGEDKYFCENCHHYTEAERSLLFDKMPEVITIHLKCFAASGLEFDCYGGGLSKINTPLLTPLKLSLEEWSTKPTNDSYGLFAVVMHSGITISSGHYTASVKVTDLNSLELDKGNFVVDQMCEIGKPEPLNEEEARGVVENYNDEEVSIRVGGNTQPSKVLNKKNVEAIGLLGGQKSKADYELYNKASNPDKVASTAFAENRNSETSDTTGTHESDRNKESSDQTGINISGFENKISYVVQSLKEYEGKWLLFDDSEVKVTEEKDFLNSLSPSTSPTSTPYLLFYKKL
Sequence of Glutathione peroxidase 1 (Homo sapiens) (P07203 whole entry, looked up): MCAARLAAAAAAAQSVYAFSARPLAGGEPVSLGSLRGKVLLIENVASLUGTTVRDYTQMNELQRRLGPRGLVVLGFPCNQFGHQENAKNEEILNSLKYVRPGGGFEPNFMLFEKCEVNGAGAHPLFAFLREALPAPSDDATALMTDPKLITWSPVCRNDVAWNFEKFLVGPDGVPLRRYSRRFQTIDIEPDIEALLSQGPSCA
Sequence of Phospholipid hydroperoxide glutathione peroxidase GPX4 (Homo sapiens) (P36969 whole entry, looked up): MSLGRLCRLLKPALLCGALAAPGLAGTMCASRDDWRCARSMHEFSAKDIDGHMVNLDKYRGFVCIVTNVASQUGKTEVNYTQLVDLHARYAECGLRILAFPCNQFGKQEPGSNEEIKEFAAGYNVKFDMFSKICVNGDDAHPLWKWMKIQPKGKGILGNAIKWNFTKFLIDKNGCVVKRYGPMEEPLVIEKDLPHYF

Consider `CCN(CC)C(=O)[C@]1(c2ccccc2)C[C@H]1CN`, for which the Potency entry in [1] and in assay [2] was “inactive” throughout.
As to `Cc1onc(-c2c(F)cccc2Cl)c1C(=O)Oc1ccccc1`, the Potency result in [3] and in assay [5] was “inactive” throughout. Moreover, the activation was 1.99% [at 17.1 µM, percent relative to cAMP agonist control] in assay [4] and 7.91% [at 30.8 µM] in assay [7]. The activity change, negative = inhibition in assay [6] is -3.3% [at 30.8 µM].
Turning to `CC1C/C(=C/c2cccn2C)C(=O)/C(=C/c2cccn2C)C1` (stereo not drawn), the Potency result in assay [3], in assay [4], in assay [5] and in assay [6] was “inactive” throughout. Further, the Potency in [7] was 79.4 µM (active).
Consider `COc1ccc(-c2cc(=O)c3c(O)c(OC)c(OC)c(OC)c3o2)cc1OC`, for which the Potency result in assay [8], in assay [9], in assay [10] and in [11] was “inactive” in each case.
Regarding `COc1ccc(S(=O)(=O)Nc2ccc(OCC(=O)O)cc2)c2ccccc12`, the Potency result in [3], in assay [4], in assay [6] and in assay [7] was “inactive” throughout. Further, in [5], the Potency is 47.8 µM (active).
`CC(=O)OC1CC2C(C)(C)C(=O)C=C[C@]2(C)C2CC[C@@]3(C)C(c4ccoc4)OC(=O)C4O[C@@]43[C@]12C` (stereo partly drawn): in assay [12], the Potency is 12.6 µM (active). For the same compound, the Potency result in assay [8], in assay [9] and in assay [10] was “inactive” each time.
Take `CC1(C(=O)O)CCC2(C)CCC3(C)C(=CC(=O)C4C5(C)CCC(=O)C(C)(C)C5CCC43C)C2C1` (stereo not drawn): the Potency result in [3], in assay [4], in [5], in [6] and in assay [7] was “inactive” each time.
In the case of `CC1CC(C)CN(c2nc3c(c(=O)n(C)c(=O)n3C)n2CCSc2ncccn2)C1` (stereo not drawn), the Potency result in [3] and in assay [5] was “inactive” each time. Moreover, the activation in [4] is 0.98% [at 17.1 µM, percent relative to cAMP agonist control]; in [7] it was 6.66% [at 30.8 µM]. Also, in assay [6], the activity change, negative = inhibition was 1.05% [at 30.8 µM].
Regarding `CCCCC1=CC2=CC(=O)C(C)(OC(=O)C3CCCC3)C(=O)C2=CO1` (stereo not drawn), the Potency result in [3] and in [5] was “inactive” each time. Besides, the activation in assay [4] is 1.4% [at 17.1 µM, percent relative to cAMP agonist control]; in [7], 18% [at 30.8 µM]. The activity change, negative = inhibition in [6] is -20.6% [at 30.8 µM].
`CN(Cc1ccccc1)S(=O)(=O)c1ccc(Cl)c(C(=O)NCc2ccncc2)c1`: the Potency entry in assay [3], in [4], in assay [5], in assay [6] and in [7] was “inactive” throughout.
In the case of `CCc1ccc(S(=O)(=O)Nc2cc3c(cc2C)n(C)c(=O)n3C)cc1`, the Potency result in assay [3] and in assay [5] was “inactive” each time. The activation was 6.63% [at 17.1 µM, percent relative to cAMP agonist control] in [4] and 18.2% [at 30.8 µM] in assay [7]. Besides, the activity change, negative = inhibition in assay [6] is -10.1% [at 30.8 µM].
Take `O=C(/C=C\c1ccc(O)c(O)c1)O[C@@H]1C[C@](O)(C(=O)O)C[C@@H](O)[C@@H]1O`: the call in assay [13], in assay [16] and in assay [20] was inactive. The Potency entry in [14], in assay [19], in [21] and in [11] was “inactive” in each case. Also, in assay [15], the activity change, negative = inhibition is -0.271%. Moreover, the Potency in assay [17] and in [18] was over 20.6 µM each time.
Take `CC(C)C1CC2=C(C(=O)OC(C)(C)O2)C(c2ccc(F)cc2)O1` (stereo not drawn): the Potency entry in [3] and in assay [5] was “inactive” each time. Also, the activation in [4] was 4.14% [at 17.1 µM, percent relative to cAMP agonist control]. Besides, the activity change, negative = inhibition in assay [6] was -3.34% [at 30.8 µM].
Take `Cc1[nH]n(-c2ccccc2)c(=O)c1C(c1cccc([N+](=O)[O-])c1O)c1c(C)[nH]n(-c2ccccc2)c1=O`: the Potency result in [3] and in [5] was “inactive” throughout. The activation in [4] is 0.393% [at 17.1 µM, percent relative to cAMP agonist control]. Moreover, in [6], the activity change, negative = inhibition is 23.8% [at 30.8 µM].
For the compound `Brc1ccc(-c2csc(-c3c[nH]c4ccccc34)n2)cc1`, the Potency result in [3] and in [5] was “inactive” each time. Moreover, the activation in assay [4] is 6.69% [at 17.1 µM, percent relative to cAMP agonist control]; in [7], 15.5% [at 30.8 µM]. The activity change, negative = inhibition in assay [6] was 3.69% [at 30.8 µM].
As for `CC(Oc1ccccc1)C(=O)Nc1nnc(S(=O)(=O)N2CCCCC2)s1` (stereo not drawn), the Potency result in assay [3], in assay [4], in assay [5], in assay [6] and in assay [7] was “inactive” throughout.
For `COc1ccc(OCC(=O)Nc2ccccc2N2CCCCC2)cc1`, the Potency result in [3] and in assay [5] was “inactive” throughout. Further, the activation in [4] was -5.15% [at 17.1 µM, percent relative to cAMP agonist control]; in assay [7], 2.16% [at 30.8 µM]. Besides, the activity change, negative = inhibition in [6] is -4.31% [at 30.8 µM].
